This passage reports INHIBITION results from ChEMBL document CHEMBL4513216, “Probing the Open Global Health Chemical Diversity Library for Multistage-Active Starting Points for Next-Generation Antimalarials” (ACS Infect Dis, 2020).

Each structure is given as a SMILES string. Screen size: about 69,000 compounds; about 8,600 (12%) showed an effect of 50% or more. The entries come from a sample that favours strong results as a whole.

The assay concerns Plasmodium berghei. Nature of the assay: Screen against P. berghei liver stage (PbLuc), transformed with Luciferase, at 10uM. It is filed as functional, HepG2. Particulars: tested at 10 uM.
Regarding `CC(=O)N[C@@H]1CN(Cc2ccco2)C[C@H]1c1ccc(C)o1`, the INHIBITION is on record as 32.8%.
The value for `Fc1ccc(CN2CCCn3nnc(COCC4CC4)c3C2)cc1` was 46.6%; that for `CCc1ccc(-c2ncc3c(n2)N(C)CCN(CCN(C)C)C3=O)cc1` was 79.7%.
Regarding `O=C(c1cnc(-c2cccnc2)nc1)N1CCC(c2ccncc2)CC1`, the INHIBITION is reported as 21.8%.
Take `COc1ccc2c(c1)NC(=O)C2OC(=O)Cc1ccccc1C` (configuration not stated): the INHIBITION came to 58.5%.
As to `O=C1CN(c2ccc(CNC(=O)NCc3ccoc3)cc2)CCN1`, the INHIBITION is listed as -22.9%.
For `CNC(=O)c1c(C)cccc1NCC(=O)Nc1cc(C)nn1C` the value was 19.1%.
The value for `Cc1ccc(C(=O)NCCS(=O)(=O)N2CCSCC2)n1C` was -28.9%; that for `CN(Cc1ccccc1)CC1(O)CCCN(CC(C)(C)C)C1=O` (configuration not stated) was 51.8%; that for `O=C(Nc1cccc(CNCc2cccs2)c1)C1CC1` was 20.5%.
The value for `CC(C)c1nn(C)c(N2CCOCC2)c1CNC(C)c1ccccn1` (configuration not stated) was 23.7%; that for `CCSCc1nc(O)c2nnn(C3CCN(Cc4ccoc4)CC3)c2n1` was 18.39%; that for `Cn1cc(C2CCCN2C(=O)Cc2coc(-c3ccccc3)n2)cn1` (configuration not stated) was 13.9%.
Regarding `CC(C)c1cc(N[C@@H](CO)C(N)=O)n2nccc2n1`, the INHIBITION is listed as 42.3%.
For `CC(C(=O)N1CCCCCC1)N1CCN(c2nccs2)CC1` (configuration not stated) the value was 31.1%; for `Cc1nc(N)cc(N2CCCC(COc3cccc(F)c3)C2)n1` (configuration not stated), 73.8%.
As to `CC(C)c1nc2c(n1C)CCN(CC(=O)Nc1ccncc1)C2`, the INHIBITION worked out at 11.6%.
In the case of `CC(NC(=O)Nc1nccs1)c1cccnc1` (configuration not stated), the INHIBITION is 54.8%.
The value for `Cn1nc(C2CCCN(Cc3cc(F)cc(F)c3)C2)c2nccnc21` (configuration not stated) was 36.4%.
`CC1(C)CN(c2cc(C3CC3)ncn2)C[C@]1(C)O`: the INHIBITION turned out to be -1.04%.
The value for `CN1C(=O)C2(CCN(c3ncccc3C(=O)O)CC2)c2ccccc21` was -20.6%; that for `C[C@@H](N)C(=O)N1CCC(c2[nH]ncc2-c2ccccc2)CC1` was 36.15%; that for `O=C(CCSc1ccccc1)NCC1CCN(Cc2ccsc2)CC1` was 27.6%.
For `Cc1cncc(C(=O)N2CCc3ncc(Cn4cccn4)n3CC2)c1` the value was 10.5%; for `CN1CCOC[C@H]1c1nc(-c2ccncc2)c[nH]1`, 52%; for `O=C(NCc1cn2cccnc2n1)C1CC(=O)N(Cc2ccccn2)C1` (configuration not stated), 37.6%.
The value for `COc1cc(N2CCC3(CCN(Cc4nccs4)CC3)C2)ncn1` was 91.9%; that for `CN(Cc1ncnn1C)C(=O)Nc1ccc(OC(F)F)cc1` was 21.2%; that for `O=C(NCc1cc[nH]n1)N1CCCC(N2CCCC2)C1` (configuration not stated) was 16.9%.
For the compound `CN(CCS(C)(=O)=O)C1CCCN(Cc2noc(C3CC3)n2)C1` (configuration not stated), the INHIBITION is reported as 47.3%.
The value for `CN1C(=O)C2(CC(=O)Nc3c2cnn3C(C)(C)C)c2c(Cl)cccc21` (configuration not stated) was 5.58%; that for `OC1(CNCCc2csc(-c3ncccn3)n2)CCNC1` (configuration not stated) was 39.3%; that for `CN1C(=O)[C@@H]2CC[C@H]1CN(C(=O)Nc1cccc3ccccc13)C2` was -42.1%.
For `CCC1CN(Cc2cccc(C(=O)N(C)C)c2)CCN1CCOC` (configuration not stated) the value was -34%; for `COc1ncccc1NC(=O)C1CC(=O)N(Cc2ccccn2)C1` (configuration not stated), -8.69%; for `Cc1ccc(CN2CC[C@H]3OCC[C@@H](c4nc(C)no4)[C@H]3C2)cc1`, 36.4%.
For `NC(=O)c1ccnc(N2CCCC(CO)(Cc3ccccc3)C2)c1` (configuration not stated), the INHIBITION is given as 10.1%.
Consider `COc1ccc2c(c1)NC(=O)C2OC(=O)CCc1ccc(F)cc1` (configuration not stated), for which the INHIBITION is given as 14.9%.
As to `COc1cccc(-c2cc(C(=O)NCCCn3nc(C)cc3C)[nH]n2)c1`, the INHIBITION amounted to -68.9%.
The value for `Cc1nn(C)c(C)c1-c1ccc(=O)n(C(C)C(=O)NC2CCCC2)n1` (configuration not stated) was 35.05%; that for `COCC(=O)Nc1cc(S(=O)(=O)C(F)(F)F)ccc1OC` was 33.7%; that for `CC1CN(CC(=O)Nc2cccnc2)CCN1c1nccs1` (configuration not stated) was 52.7%.
The value for `Cc1cccc(C(C(=O)N(C)Cc2ccon2)N(C)C)c1` (configuration not stated) was 25.9%.
With `N#Cc1ccc(C(=O)N2CCC(Oc3ccc(C#N)cn3)CC2)cc1`, the INHIBITION stood at 32.2%.
The value for `O=C(CN1CCCCC1Cn1cccn1)NC1CCN(C2CC2)CC1` (configuration not stated) was 26.8%; that for `CCO[C@@H]1CC[C@H]2[C@H]1OCCN2CC1CCOCC1` was 27.6%.
For the compound `CCCc1noc(CN2CCN(CCO)CC2)n1`, the INHIBITION turned out to be 9.015%.
The value for `O=C(CCNCc1cc(O)c2cc(F)ccc2n1)N1CCCC1` was 30.4%.
The value for `Cn1nnnc1SCC1COc2ccccc2O1` (configuration not stated) was 35.2%; that for `CCC(C)Oc1ccc(CNCCNS(C)(=O)=O)cc1Cl` (configuration not stated) was 60.2%; that for `O=C(c1nn[nH]c1Nc1ccc(Cl)cc1)N1CCCCCC1` was 72%.
In the case of `NC(=O)CN(C(=O)c1cccc(C(F)(F)F)c1)C1CCCC1`, the INHIBITION was found to be -52.4%.
